Shown are actives, neighbours in structure and some others; about 1.8% of the full set was active somewhere.
CtBP-E1A blk: inhibitors of CtBP/E1A interaction. AlphaScreen GST-E1A/His-CtBP binding, 1536-well; stronger effect = lower value. activity change, % (test concentration not listed). hit rate 0.49% among 340,000. AID 651724
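AlphaScreen with 125 nM GST-E1A and 125 nM His-CtBP (5X stocks) in Tris pH 8.0, 300 mM NaCl, BSA, Tween 20, TCEP. Compounds preincubated 2 h at 37 deg C, then glutathione donor/nickel acceptor beads added for 1 h at 37 deg C in dark.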
PI4K2A block: inhibitors of human PI4K2A; Q9BTU6; purified PI4K2A, ADP-Glo luminescence, 1 h; stronger effect = lower value; activity change, negative = inhibition, % at 76.9 µM; hit rate 0.13% among 420,000; AID 1346378; in the data active means activity change below about -50%; inconclusive means mostly about -30% to -49%;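 further: -100% = wells without enzyme as full effect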
Target sequence (Q9BTU6 whole entry, looked up): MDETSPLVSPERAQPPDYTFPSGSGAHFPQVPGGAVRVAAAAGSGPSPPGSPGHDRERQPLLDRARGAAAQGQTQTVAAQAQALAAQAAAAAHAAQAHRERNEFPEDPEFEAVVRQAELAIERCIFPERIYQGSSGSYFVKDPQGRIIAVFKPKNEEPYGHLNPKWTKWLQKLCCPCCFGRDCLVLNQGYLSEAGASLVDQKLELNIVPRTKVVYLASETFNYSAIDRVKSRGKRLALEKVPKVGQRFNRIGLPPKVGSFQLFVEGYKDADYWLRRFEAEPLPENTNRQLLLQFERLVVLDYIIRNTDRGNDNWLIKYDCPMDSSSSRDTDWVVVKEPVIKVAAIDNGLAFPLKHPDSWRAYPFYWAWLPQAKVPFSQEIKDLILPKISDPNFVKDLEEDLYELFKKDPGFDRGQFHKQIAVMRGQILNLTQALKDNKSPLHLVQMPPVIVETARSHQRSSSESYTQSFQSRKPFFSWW
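PI4K2A activity was measured by ADP-Glo luminescence: enzyme (4 ug/mL stock) and phosphatidylinositol (1.2 mM stock) in Tris pH 7.5/MgCl2/EGTA/Triton X-100 buffer were reacted with ATP (300 microM stock) for one hour at ambient temperature.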
PI5P4Ka inh: blocks human PI5P4K alpha kinase activity; P48426; PI5P4Kalpha enzyme, ADP-Glo luminescence, 60 min; stronger effect = lower value; max response, %; hit rate 1.2% among 330,000; AID 652105; active means max response of -50% or lower; inconclusive means between -30% and -50%; inactive means -30% or higher; further: value at the top dose of about 77 µM
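Reactions run in 0.038 M HEPES pH 7.4, 0.28 mM EGTA, 0.1% CHAPS and 5% DMSO, with PI5P4Kalpha, substrate, compound and 5 microM ATP final, one hour at room temperature. Readout is ADP-Glo luminescence.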
pAkt inh: inhibitors of Akt phosphorylation; Neuro2A IGF-stimulated pAkt S473 HTRF, 20 min; stronger effect = lower value; activity change, % for hits at 50 µM; hit rate 0.32% among 360,000; in the data active means activity change below about -80%; inconclusive means mostly about -51% to -80%
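Neuro2A cells (4,500/well, DMEM with 0.5% FBS) were treated with compound at a single 50 µM final concentration, stimulated with 6 nM IGF for 20 min at 37 °C, and lysed. Phospho-Akt Ser473 was read by HTRF as 665/615 ratio ×10^4.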
Six1-Eya2 inh: Six1/Eya2 interaction inhibition; activity change, % (no concentration beside the values); Q15475+O00167; AlphaScreen GST-Six1/His-Eya2 binding, biochemical; stronger effect = lower value; hit rate 0.56% among 360,000
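GST-Six1 + His-Eya2 (5X stock: 250/500 nM); Tris pH 8.0, 300 mM NaCl, 0.05% BSA, 0.02% Tween 20; GSH donor/Ni acceptor beads; 1 h 37 °C dark; AlphaScreen readout.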
Active calls of the source: *. Unless noted, no stated cut-off is given here; in the data, active means activity change below about -65%; inconclusive means mostly about -30% to -63%; inactive means weaker than that. Unless noted, on the % scale 0 is the no-effect control and ±100 the full control effect.

What do the screens show for `COc1cccc(-c2nn3c(-c4ccccn4)nnc3s2)c1`?
CtBP-E1A blk: inconclusive; PI4K2A block: -4.2; PI5P4Ka inh: -1.9; pAkt inh: inactive; Six1-Eya2 inh: inconclusive

How did O=C1NC(=S)SC1=Cc1ccc2c(c1)OCO2 do in these assays?
CtBP-E1A blk: -24.5; PI4K2A block: 8.3; PI5P4Ka inh: -78.5*; pAkt inh: inactive; Six1-Eya2 inh: 10.8

Results for Cc1ccc(Nc2nc(-c3c(C)nc4ncccn34)cs2)cc1 ?
CtBP-E1A blk: -90.1*; PI4K2A block: 4.6; PI5P4Ka inh: -6.0; pAkt inh: inactive; Six1-Eya2 inh: -74.6*

How did COc1ccc(Br)cc1/C=N/n1c(-c2ccccc2)n[nH]c1=S do in these assays?
CtBP-E1A blk: -0.9; PI4K2A block: 5.0; PI5P4Ka inh: -8.9; pAkt inh: inactive; Six1-Eya2 inh: 0.6

Results for COc1ccc(CCNC(=O)C(=O)NCC2OCCN2S(=O)(=O)c2ccc(C)cc2)cc1OC (configuration not stated) ?
CtBP-E1A blk: 2.9; PI4K2A block: -0.5; PI5P4Ka inh: 3.8; pAkt inh: inactive; Six1-Eya2 inh: 3.1

Results for COC(=O)CCC(NC(=O)c1cc(-c2ccc3c(c2)OCCO3)oc1C)C(=O)OC (configuration not stated) ?
CtBP-E1A blk: -11.0; PI4K2A block: 8.6; PI5P4Ka inh: -6.2; pAkt inh: inactive; Six1-Eya2 inh: -6.1

How did CCOC(=O)c1ccc(Nc2nc(C(=O)OCC)nc3ccccc23)cc1 do in these assays?
CtBP-E1A blk: -89.5*; PI4K2A block: -2.2; PI5P4Ka inh: 2.2; pAkt inh: inactive; Six1-Eya2 inh: -78.9*

What do the screens show for `Cc1ccccc1C(=O)/C(C#N)=N/Nc1c(C)n(C)n(-c2ccccc2)c1=O`?
CtBP-E1A blk: -70.3*; PI4K2A block: 3.6; PI5P4Ka inh: -20.2; pAkt inh: inactive; Six1-Eya2 inh: -68.0*

What do the screens show for `COc1ccccc1NC(=O)Cn1c(C)cc(=O)c2cccc(OC)c21`?
CtBP-E1A blk: inconclusive; PI4K2A block: 1.4; PI5P4Ka inh: -5.7; pAkt inh: inactive; Six1-Eya2 inh: -23.3

How did CCOC(=O)c1ccc(NC(=O)Cn2ncc(Cl)c(Cl)c2=O)cc1 do in these assays?
CtBP-E1A blk: -19.8; PI4K2A block: -15.5; PI5P4Ka inh: -72.0*; pAkt inh: inactive; Six1-Eya2 inh: -29.5

How did CCOC(=O)c1cnc(SSc2ncc(C(=O)OCC)c(N)n2)nc1N do in these assays?
PI4K2A block: -7.9; PI5P4Ka inh: -70.9*; pAkt inh: inactive; Six1-Eya2 inh: 14.6

Results for CCOc1cc(C)c(Cl)cc1S(=O)(=O)N1CCCC1 ?
CtBP-E1A blk: 1.6; PI4K2A block: 1.4; PI5P4Ka inh: -4.4; pAkt inh: -118.6%*; Six1-Eya2 inh: 20.1

Results for NC(=O)c1ccc2c(=O)n3c(-c4cc(Cl)c(N)c(Cl)c4)csc3nc2c1 ?
CtBP-E1A blk: -76.1*; PI4K2A block: -5.5; PI5P4Ka inh: -10.2; pAkt inh: inactive; Six1-Eya2 inh: -75.2*

How did COc1ccccc1NS(=O)(=O)c1ccc(C(=O)NCC(c2cccs2)N2CCOCC2)cc1 (configuration not stated) do in these assays?
PI4K2A block: 1.0; PI5P4Ka inh: -0.4; pAkt inh: inactive; Six1-Eya2 inh: 1.8

Results for Cc1cc(SCC(=O)c2cccc([N+](=O)[O-])c2)nc(=O)[nH]1 ?
PI4K2A block: -6.1; PI5P4Ka inh: -58.1*; pAkt inh: inactive; Six1-Eya2 inh: -19.8

How did c1ccc(-c2cn3nc4c(nc3n2)CCCC4)cc1 do in these assays?
CtBP-E1A blk: 11.6; PI4K2A block: -52.5*; PI5P4Ka inh: -9.5; pAkt inh: inactive; Six1-Eya2 inh: 3.7

What do the screens show for `Cc1cc(O)c(CN(C)C)c2c1C(=O)/C(=C/c1ccco1)O2`?
CtBP-E1A blk: 8.6; PI4K2A block: -15.4; PI5P4Ka inh: -22.7; pAkt inh: inactive; Six1-Eya2 inh: -11.5

What do the screens show for `CC(=O)c1ccc(OCc2cccc(C(F)(F)F)c2)cc1O`?
CtBP-E1A blk: 20.6; PI4K2A block: -2.6; PI5P4Ka inh: 37.5; pAkt inh: inactive; Six1-Eya2 inh: 18.8

How did Cc1cccc(-n2c(SCCC(=O)O)nnc2-c2cccs2)c1C do in these assays?
CtBP-E1A blk: -0.2; PI4K2A block: -6.4; PI5P4Ka inh: -14.3; pAkt inh: -115.5%*; Six1-Eya2 inh: 3.8

How did Oc1ccc(Oc2ccc3c(C(F)(F)F)cc(C(F)(F)F)nc3n2)cc1 do in these assays?
CtBP-E1A blk: -7.6; PI4K2A block: 8.3; pAkt inh: -115.6%*; Six1-Eya2 inh: -15.9

Assay outcomes from PubChem.
